The list is not random: actives were taken first. Their share in the collection is about 5.5%.
Gal4-VP16 FLuc: VP16 counterscreen qHTS for inhibitors of ROR gamma transcriptional activity. Potency, µM (highest dose often 53.6 µM), without a hit: at the top dose activity, negative = inhibition, hits mostly inhibitors. hit rate 3.5% among 310,000. Drosophila S2 Gal4-VP16 UAS-luciferase, luminescence, 20 h;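 note: Gal4-VP16 expression switched on by copper sulfate through the metallothionein promoter; % is set by controls: 0 for no effect and ±100 for the full control effect; nearly all actives have a fitted effect of over 50% in size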
Chronic BCR inh: qHTS Assay to Find Inhibitors of Chronic Active B-Cell Receptor Signaling. ABC-DLBCL IkBa-CBG/CBR reporter, luminescence ratio, 4 h. Potency, µM (titrated, usually from 46.1 µM), for inactives: at the top dose activity change, negative = inhibition, actives largely listed as inhibitors. hit rate 0.05% among 340,000; active = well fitted inhibition curve with a large enough effect in the signal ratio, with a control signal flat, not every such curve was filed as active; inconclusive = small, poorly fitted or top-dose-only effect, or effect the other way, or a change in a side signal; the % refers to the signal ratio;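 note: plate controls were basal doxycycline-induced cells for no effect and cells given 10 µM MG132 for full effect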
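Concentration-response series (up to 46 uM) were applied to TMD8 dual-reporter cells for 4 h at 37C with doxycycline. Green/red ratio, after filter-overlap correction, defined %Activity; red signal alone was normalised to basal cells and zero luminescence.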
RORg inh: qHTS for inhibitors of ROR gamma transcriptional activity; Potency, µM (doses to about 53.6 µM), inactives show at the highest dose activity change, negative = inhibition, actives largely listed as inhibitors; hit rate 5.4% among 310,000; Drosophila S2 Gal4-RORgamma UAS-luciferase reporter, 20 h; note: % is set by controls: 0 for no effect and ±100 for the full control effect; nearly all actives have a fitted effect of over 60% in size
Target sequence (P51450 whole entry, looked up, the tested form may be a part): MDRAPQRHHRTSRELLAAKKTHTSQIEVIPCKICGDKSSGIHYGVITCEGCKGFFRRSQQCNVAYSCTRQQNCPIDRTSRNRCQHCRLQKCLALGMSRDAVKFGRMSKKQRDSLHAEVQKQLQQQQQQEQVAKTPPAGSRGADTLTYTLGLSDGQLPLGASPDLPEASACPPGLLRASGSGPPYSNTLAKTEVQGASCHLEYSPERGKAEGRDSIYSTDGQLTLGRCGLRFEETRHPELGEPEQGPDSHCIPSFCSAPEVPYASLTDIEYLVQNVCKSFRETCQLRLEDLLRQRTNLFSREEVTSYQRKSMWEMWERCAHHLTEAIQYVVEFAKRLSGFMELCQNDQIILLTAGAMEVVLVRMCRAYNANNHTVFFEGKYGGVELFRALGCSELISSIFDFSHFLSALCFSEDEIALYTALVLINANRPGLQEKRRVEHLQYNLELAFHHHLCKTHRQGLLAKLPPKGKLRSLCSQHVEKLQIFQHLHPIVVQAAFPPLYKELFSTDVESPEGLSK
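A Gal4/UAS one-hybrid system in insect cells: metallothionein-promoter Gal4–ROR gamma fusion plus Photinus luciferase reporter. Copper sulfate 700 uM final, 20 hr ambient incubation, luminescent detection after 10 min with reagent.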
Integrin act MD: qHTS for Activators of Integrin-Mediated Alleviation for Muscular Dystrophy; alpha7betagal myoblasts, beta-gal FDG fluorescence, 48 h; Potency, µM (doses to about 38.3 µM), for the others: at the highest dose activation, usual class: activators; hit rate 0.064% among 350,000;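 note: 100% = response of the positive control SU9516; nearly all actives have a fitted effect of over 60% in size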
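Alpha7betagal+/- myoblasts (passage 13) were plated 16-24 hr, then exposed to compounds (1:260 dilution of DMSO stock) for 48 hours at 37C. After MPER lysis, β-galactosidase reporter activity was read as FDG fluorescence (ex 480/em 540) after 30 minutes.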
Mito fusion act: qHTS Assay for Small Molecule Inhibitors of Mitochondrial Division or Activators of Mitochondrial Fusion; AID 485298, 2010; Potency, µM (doses to about 46.1 µM), without a hit: at the highest dose growth rescue (activation), hits mostly activators; hit rate 0.23% among 320,000; S. cerevisiae fusion-defective mutant growth rescue, CellTiterGlo 48 h; note: % of control where 0% means no effect; nearly all actives have a fitted effect of over 45% in size
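Compounds are tested for their ability to restore growth of mitochondrial fusion-defective yeast strains at non-permissive 37C in YPEG medium over 48 hours. Viability is quantified by luciferase luminescence.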
uPA surface inh: qHTS for Inhibitors of Cell Surface uPA Generation | cell surface uPA generation assay, qHTS | Potency, µM (highest dose often 38.3 µM), inactives show at the top dose activity change, negative = inhibition, most hits filed as inhibitors | hit rate 0.31% among 330,000 | AID 540303, 2011; active = well fitted inhibition curve with a large enough effect; inconclusive = small, poorly fitted or top-dose-only effect; inactive = no such curve, though single readings can be large or run the other way; tested in mouse RAW 264.7 cells; note: % is set by controls: 0 for no effect and ±100 for the full control effect; nearly all actives have a fitted effect of over 55% in size
An asterisk follows results filed as active; u = inconclusive; x = no result given; [ ] = remark or other dose. Unless noted, calls come from the whole dose curve; as a rule, active = well fitted curve in the direction sought with a large enough effect; inconclusive = small, poorly fitted or top-dose-only effect, or another doubt; inactive = no such curve, though single readings can be large; an effect the other way counts as inactive or inconclusive. Potency is the fitted concentration of half-maximal effect.

SMILES	Gal4-VP16 FLuc	Chronic BCR inh	RORg inh	Integrin act MD	Mito fusion act	uPA surface inh
O=C(N/N=C/c1ccccc1O)C1(O)c2ccccc2-c2ccccc21	0.79µM*	0%	0.56µM*	-17%	6%	-7%
O=C1c2ccccc2C(=O)C1c1ccc2ccccc2n1	4µM*	3%	u	-10%	3%	-13%
Cn1ncc(Cl)c(Oc2ccc(C(C)(C)C)cc2)c1=O	35µM*	8%	-16%	-37%	9%	0%
O=C(CCC(=O)NNC(=O)Cc1ccccc1)NCc1ccccc1	-8%	10%	1%	1%	-7%	2%
O=[N+]([O-])c1ccc(S(=O)(=O)N2CCn3cccc3C2c2ccc(Br)cc2)cc1 (stereo unspecified)	x	15%	x	x	x	x
CCCN1C(=O)CN(C2CCCCCC2)C(=O)C1c1ccc(OCC)c(OC)c1 (stereo unspecified)	x	-9%	x	x	x	x
COc1ccc(C(=O)NCc2ccc3c(c2)cc(C)n3C)cc1OC	22%	7%	4%	u	2%	12%
Cc1ccc(C)c(-c2nnc(NC(=O)Cc3ccc(F)cc3)o2)c1	0.56µM*	1%	0.63µM*	-3%	6%	-16%
CCNC(=S)Nc1ccc(Oc2ccccc2)cc1	x	x	x	-20%	x	1%
CCCCCCCCNC(=O)/C(C#N)=C/c1ccccc1[N+](=O)[O-]	7.9µM*	-29%	3.2µM*	-22%	-26%	5%
COc1ccccc1OCCn1cc(/C=N/NC(=O)c2ccncc2)c2ccccc21	u	3%	6.3µM*	-10%	7%	-3%
COc1ccc(S(=O)(=O)Nc2ccc3c(c2)C(=O)N([C@H](C)CO)C[C@H](C)[C@@H](CN(C)S(C)(=O)=O)O3)cc1	x	u	x	-2%	x	-2%
CCOC(=O)c1c(-c2ccccc2)nc2cc(C)ccn12	-8%	u	13µM*	-8%	3%	x
CCc1ccc(/C=C2\SC(=S)N(CCCC(=O)Nc3ccccc3C(=O)O)C2=O)cc1	20µM*	u	5µM*	35%	1%	-21%
COCCCNC(=S)N/N=C/c1ccc2ccccc2c1	18µM*	u	4.5µM*	-18%	-8%	-1%
CC(C)(C)C1CCC2(CC1)NC(=S)N(c1ccccc1)N2 (stereo unspecified)	16µM*	-1%	10µM*	-10%	13%	-3%
CC(=O)Nc1cccc(NC(=S)Nc2cccc(Cl)c2Cl)c1	-1%	3%	15%	0%	-1%	x
COc1ccc(C(=O)NC(C)c2cnn(-c3ccccn3)c2C)o1 (stereo unspecified)	21%	-6%	11%	-13%	-1%	13%
CC(C)(C)NC(=S)NNC(=O)c1cccc(Br)c1	u	u	4.5µM*	12%	-5%	-5%
Cc1cc(-n2c(SCC(=O)Nc3ccc(F)c(F)c3)nc3n[nH]c(C)c3c2=N)ccc1Cl	u	16%	-44%	3%	-6%	u
COC(=O)c1ccccc1NC(=O)C1CCCC1	-14%	u	0%	4%	5%	-3%
COc1ccc(-n2c(CCc3ccccc3)n[nH]c2=S)cc1	-24%	5%	5µM*	7%	-6%	-4%
Clc1ccc(-c2noc(CN(Cc3ccccn3)CC3CCCO3)n2)cc1 (stereo unspecified)	-26%	13%	4µM*	19%	23%	-2%
Cc1cc(C)nc(/N=C(\N)Nc2ccc3c(c2)OCCO3)n1	-7%	4%	12%	-35%	5%	u
C/C(CCN1CCCc2nc(C)c(C)cc21)=N\O[C@@H](C)CN1CCCCc2nc(C)c(C)cc21	-6%[10 µM]	x	4%[10 µM]	x	x	x
CCS(=O)(=O)c1ccc(O)c(NC(=O)Nc2ccccc2OC)c1	2%	-2%	43%	-29%	1%	0%
CCCN(CCC)CCCNC(=O)c1ccc(CS(=O)(=O)c2c(Cl)cccc2Cl)o1	5%	3%	16%	-49%	0%	1%
Cn1cc(C(=O)c2ccc(Cl)cc2Cl)cc1C(=O)N/N=C(\N)COc1ccc(F)cc1	2.5µM*	28%	2.2µM*	-10%	-3%	0%
